# Measurements: PubChem BioAssay (EPA / NIEHS)
# Inconclusive results are not listed. The source made the active and inactive calls. The calls were made as follows: active = hit-call score of the fitted dose curve at least 0.9, where 1 is the maximum; inconclusive = response in the unintended direction; inactive = score below 0.9.
# Columns and labels:
# [1] = TOX21_p53_BLA_p2_viability: Viability Assessment in the Tox21 HCT-116 p53 Agonism Beta-lactamase Assay, Phase 2 (AID 2283591);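 also: compound exposure lasted 16 h at 37 °C; actives lower the ATP signal meaning cytotoxicity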
# How it was run: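 Cytotoxicity readout: CellTiter-Glo ATP luminescence, 30 min at room temperature, after the beta-lactamase read. Cells were HCT116 exposed 16 h at 37C to compounds pin-transferred at 217-fold dilution from DMSO stocks.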
# [2] = molecular target: Cellular tumor antigen p53 (Homo sapiens) (UniProt P04637); assay: TOX21_p53_BLA_p2_ratio: Tox21 HCT-116 p53 Agonism Beta-lactamase Assay, Ratio, Phase 2 (AID 2283592)
# Chain of Cellular tumor antigen p53 (Homo sapiens) (P04637 whole entry, looked up): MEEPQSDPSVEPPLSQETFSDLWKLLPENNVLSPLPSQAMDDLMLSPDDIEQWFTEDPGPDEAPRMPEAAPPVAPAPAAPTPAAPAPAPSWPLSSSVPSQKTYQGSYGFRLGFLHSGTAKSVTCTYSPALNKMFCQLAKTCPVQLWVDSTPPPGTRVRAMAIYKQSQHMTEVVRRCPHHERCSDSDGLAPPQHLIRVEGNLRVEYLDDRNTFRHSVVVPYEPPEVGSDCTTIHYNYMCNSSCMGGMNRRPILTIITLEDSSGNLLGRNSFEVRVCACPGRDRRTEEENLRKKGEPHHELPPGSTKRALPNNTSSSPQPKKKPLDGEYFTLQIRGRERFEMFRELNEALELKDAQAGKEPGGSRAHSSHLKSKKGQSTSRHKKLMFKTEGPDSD
# How it was run: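 HCT-116 cells with p53-responsive beta-lactamase reporter, 4000 cells/well, preincubated 5 h, then compound in DMSO (217-fold dilution) for 16 h at 37C. CCF4-AM substrate 2 h at room temperature; 460/530 nm emission ratio fitted upward versus DMSO.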
# [3] = TOX21_p53_BLA_p3_viability: Viability Assessment in the Tox21 HCT-116 p53 Agonism Beta-lactamase Assay, Phase 3 (AID 2283593);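 also: cells exposed to compound for 16 h before reading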
# How it was run: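 Cellular ATP was quantified by CellTiter-Glo luminescence, read after 30 min at room temperature. Beforehand, HCT116 cells (4000/well) received compound 5 h post-seeding, 217-fold diluted from DMSO, then incubated 16 h at 37C.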
# [4] = molecular target: Cellular tumor antigen p53 (Homo sapiens) (UniProt P04637); assay: TOX21_p53_BLA_p3_ratio: Tox21 HCT-116 p53 Agonism Beta-lactamase Assay, Ratio, Phase 3 (AID 2283596)
# How it was run: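 HCT116 p53-bla cells (4000/well) given compound in DMSO (217-fold dilution) after 5 h, incubated 16 h at 37C. CCF4-AM substrate 2 h at room temperature; 460/530 nm emission ratio, gain fitted against DMSO.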
# [5] = TOX21_p53_BLA_p4_viability: Viability Assessment in the Tox21 HCT-116 p53 Agonism Beta-lactamase Assay, Phase 4 (AID 2283597);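 also: hits lower the luminescence signal meaning cytotoxicity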
# How it was run: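 HCT-116 p53-bla cells, 4000/well, dosed after 5 h attachment and incubated 16 h at 37 °C, 5% CO2. Viability from CellTiter-Glo ATP luminescence after 30 min at room temperature, taken after the beta-lactamase read; loss of signal indicates cytotoxicity.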
# [6] = molecular target: Cellular tumor antigen p53 (Homo sapiens) (UniProt P04637); assay: TOX21_p53_BLA_p5_ratio: Tox21 HCT-116 p53 Agonism Beta-lactamase Assay, Ratio, Phase 5 (AID 2283599)
# How it was run: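 Beta-lactamase reporter ratio (blue 460 nm over green 530 nm, 405 nm excitation) after 2 h CCF4-AM loading, in HCT-116 cells exposed 16 h at 37 C to compounds pinned at 217-fold dilution. Increases relative to DMSO baseline scored.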
# [7] = molecular target: Cellular tumor antigen p53 (Homo sapiens) (UniProt P04637); assay: TOX21_p53_BLA_p4_ratio: Tox21 HCT-116 p53 Agonism Beta-lactamase Assay, Ratio, Phase 4 (AID 2283601)
# How it was run: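 Signal is the blue/green (460nm/530nm) ratio of cleaved versus uncleaved CCF4-AM substrate, read after 2 h substrate loading. Cells were HCT116 carrying the p53-responsive beta-lactamase reporter, dosed 16 h at 37C, 5% CO2; CellTiter-Glo measured in parallel.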
SMILES,outcome [1],outcome [2],outcome [3],outcome [4],outcome [5],outcome [6],outcome [7],AC50 [3],AC50 [2],AC50 [6],AC50 [7],AC50 [4],AC50 [5]
O=C1C(=Cc2cccs2)CCCC1=Cc1cccs1,inactive,inactive,inactive,inactive,inactive,inactive,inactive,,,,,,
CCN1CCCC1CNC(=O)c1cc(S(=O)(=O)CC)ccc1OC (stereo not drawn),inactive,inactive,inactive,inactive,inactive,inactive,inactive,,,,,,
CCC(CC)(CC(=O)Nc1cccc(/C=C/c2nc(C3CCC3)cs2)c1)C(=O)O,inactive,inactive,inactive,inactive,inactive,inactive,inactive,,,,,,
CCCCCCCC/C=C\CCCCCCCC(=O)NCc1ccc(O)c(OC)c1,inactive,inactive,,inactive,inactive,inactive,inactive,41.5 µM (active),,,,,
CN(C)C(=O)Oc1cccc([N+](C)(C)C)c1,inactive,inactive,inactive,inactive,inactive,inactive,inactive,,,,,,
COc1ccc2cc1Oc1cc3c(cc1OC)CC[N+](C)(C)[C@H]3Cc1ccc(cc1)Oc1c(OC)c(OC)cc3c1[C@@H](C2)[N+](C)(C)CC3,inactive,inactive,inactive,inactive,inactive,inactive,inactive,,,,,,
CCc1cccc(N(C)C(N)=Nc2cccc3ccccc23)c1,inactive,inactive,inactive,inactive,inactive,inactive,inactive,,,,,,
C[N+]1(C)CCCC(OC(=O)C(O)(c2ccccc2)c2ccccc2)C1 (stereo not drawn),inactive,inactive,inactive,inactive,inactive,inactive,inactive,,,,,,
COc1cc(C(=O)N2CCOCC2)cc(OC)c1OC,inactive,inactive,inactive,inactive,inactive,inactive,inactive,,,,,,
CCCCC[C@H](O)/C=C/[C@@H]1[C@H]2C/C(=C/CCCC(=O)O)O[C@H]2C[C@H]1O,inactive,inactive,inactive,inactive,inactive,inactive,inactive,,,,,,
CCC(Oc1ccccc1)C(=O)N[C@@H]1C(=O)N2[C@@H]1SC(C)(C)[C@@H]2C(=O)O (stereo partly drawn),inactive,inactive,inactive,inactive,inactive,inactive,inactive,,,,,,
CCOC(=O)[C@H](CCc1ccccc1)N[C@@H](C)C(=O)N1[C@H](C(=O)O)C[C@@H]2CCC[C@@H]21,inactive,inactive,inactive,inactive,inactive,inactive,inactive,,,,,,
CC(CN1CC(=O)NC(=O)C1)N1CC(=O)NC(=O)C1 (stereo not drawn),inactive,,inactive,inactive,inactive,,,,8.6 µM (active),8.51 µM (active),8.89 µM (active),,
Nc1ccncc1N,inactive,inactive,inactive,inactive,inactive,inactive,inactive,,,,,,
C=Cc1c(C)c2cc3[nH]c(cc4nc(cc5nc(cc1[nH]2)C(C)=C5CCC(=O)O)C(CCC(=O)O)=C4C)c(C)c3C=C,inactive,inactive,inactive,inactive,inactive,inactive,inactive,,,,,,
O=C(OCC1CO1)C1CCCCC1C(=O)OCC1CO1 (stereo not drawn),inactive,,inactive,inactive,inactive,inactive,inactive,,61 µM (active),,,,
C1CCN2C[C@@H]3C[C@@H](CN4CCCC[C@@H]34)[C@H]2C1,inactive,inactive,inactive,inactive,inactive,inactive,inactive,,,,,,
CC=C(C(=CC)c1ccc(O)cc1)c1ccc(O)cc1,inactive,inactive,inactive,,inactive,inactive,,,,,3.75 µM (active),4.02 µM (active),
O=S(=O)(c1ccccc1)c1ccc(Cl)cc1,inactive,inactive,inactive,inactive,inactive,inactive,inactive,,,,,,
C#C[C@]1(O)CC[C@H]2[C@@H]3CCC4=C/C(=N/O)CC[C@@H]4[C@H]3CC[C@@]21CC,inactive,inactive,inactive,inactive,,inactive,inactive,,,,,,38.1 µM (active)
CN1C[C@H](C(=O)N[C@]2(C)O[C@@]3(O)[C@@H]4CCCN4C(=O)[C@H](Cc4ccccc4)N3C2=O)C[C@@H]2c3cccc4[nH]cc(c34)C[C@H]21,inactive,inactive,inactive,inactive,inactive,inactive,inactive,,,,,,
COc1ccc(N)c(OC)c1,inactive,inactive,inactive,inactive,inactive,inactive,inactive,,,,,,
CC[C@H](NC(C)C)[C@H](O)c1ccc(O)c2[nH]c(=O)ccc12,inactive,inactive,inactive,inactive,inactive,inactive,inactive,,,,,,
CC[C@H]1OC(=O)[C@H](C)[C@@H](O[C@H]2C[C@@](C)(OC)[C@@H](O)[C@H](C)O2)[C@H](C)[C@@H](O[C@@H]2O[C@H](C)C[C@H](N(C)C)[C@H]2O)[C@](C)(OC)C[C@@H](C)C(=O)[C@H](C)[C@@H](O)[C@]1(C)O,inactive,inactive,inactive,inactive,inactive,inactive,inactive,,,,,,
